Laboratory results published in PubChem BioAssay (EPA / NIEHS).
The source made the active and inactive calls. How the source made its calls: active means hit-call score of the fitted dose curve at least 0.9, where 1 is the maximum; inactive means score below 0.9.

Assay: CCTE_Harrill_HTTr_Apoptosis_MCF7: CCTE's 6-hour Apoptosis Assessment for the High-Throughput Transcriptomics (HTTr) Platform, in MCF-7 cells cultured in DMEM + 10% fetal bovine serum, Harrill Lab (AID 2284011)
From the text: This is a cell-based assay that evaluates apoptosis using high content imaging to evaluate activation of caspase-3/7 using the CellEvent Caspase 3/7 Green detection reagent in 384-well format.One of seven assay components measured from the CCTE_Harrill_HTTr_Apoptosis assay. This was part of a full screening experiment. This is a cell-based assay that evaluates apoptosis in MCF-7 cells cultured in DMEM + 10% fetal bovine serum. High content imaging is used to evaluate activation of caspase-3/7 using the CellEvent Caspase 3/7 Green detection reagent. Measurements are taken at 6 hours after chemical dosing in 384-well format.The assay component endpoint CCTE_Harrill_HTTr_Apoptosis_MCF7 was analyzed with bidirectional fitting relation to DMSO as the negative control and baseline of activity. Using a type of viability reporter, gain-of-signal activity can be used to evaluate activation of caspase-3/7 using the CellEvent Caspase 3/7 Green detection reagent to understand changes in apoptosis. To generalize the intended target to other relatable targets, this assay endpoint is annotated to cell cycle, where the subfamily is apoptosis.
Chemicals were tested in MCF7 cells in an eight point dilution series with a six hour exposure duration.

Row | SMILES | outcome
1 | Nc1ncnc2nc[nH]c12 | inactive
2 | Fc1ccc(Br)cc1 | inactive
3 | CCCCC1C(=O)N(c2ccccc2)N(c2ccccc2)C1=O | inactive
4 | Cc1c[nH]c(=O)[nH]c1=O | inactive
5 | CCOC(=O)C1=NOC(c2ccccc2)(c2ccccc2)C1 | inactive
6 | CC(C)=CCl | inactive
7 | CC(=O)OCc1ccccc1 | inactive
8 | COc1ccc(C(=O)c2ccccc2)c(O)c1 | inactive
9 | O=C(O)c1ccc2c(c1)C(=O)OC2=O | inactive
10 | O=C(OCc1ccccc1)c1ccc(O)cc1 | inactive
11 | CC(C)OC(=O)c1ccccc1 | inactive
12 | O=C(Oc1ccccc1)c1ccccc1O | inactive
13 | Oc1ccc(/C=C/c2cc(O)cc(O)c2)cc1 | inactive
14 | CC(=O)OCC=C(C)C | inactive
15 | CCCCCCCCCCCCC | inactive
16 | CC1(C)CC(O)CC(C)(C)N1[O] | inactive
17 | CC/C=C\CCOC(=O)c1ccccc1O | inactive
18 | Cc1ccc(C)c(OCCCC(C)(C)C(=O)O)c1 | inactive
19 | O=C(O)CCC(=O)O | inactive
20 | CCCCCCCCCCCCCC(=O)OC(C)C | inactive

Row | SMILES | outcome
21 | CCCCCCCC(=O)OCC(COC(=O)CCCCCCC)OC(=O)CCCCCCC | inactive
22 | Cc1c(C(=O)c2c[nH]n(C)c2=O)ccc(S(C)(=O)=O)c1C1=NOCC1 | inactive
23 | COC(Cc1ccccc1)OC | inactive
24 | c1ccc2cnccc2c1 | inactive
25 | CCCC(C)C(=O)OCC (stereo not given) | inactive
26 | C=Cc1ccc(OC(C)=O)cc1 | inactive
27 | NNS(=O)(=O)c1ccc(Oc2ccc(S(=O)(=O)NN)cc2)cc1 | inactive
28 | CCCCC(C=O)CC (stereo not given) | inactive
29 | Cc1ccc([N+](=O)[O-])cc1N | inactive
30 | C=CCCCCCCCCC=O | inactive
31 | CCCc1ccc(O)c(OC)c1 | inactive
32 | C=C(C)C1CC=C(C)CC1 (stereo not given) | inactive
33 | CC(C)[N+](C)(CCOC(=O)C1c2ccccc2Oc2ccccc21)C(C)C | inactive
34 | CC(=O)CCC=C(C)C | inactive
35 | CCCCCC(=O)OCC | inactive
36 | CN(C)c1ccc2nc3ccc(=[N+](C)C)cc-3sc2c1 | inactive
37 | CC(C=O)c1ccccc1 (stereo not given) | inactive
38 | CC(=O)/C=C/C1C(C)=CCCC1(C)C (stereo not given) | inactive
39 | CC1CCC(=O)C1=O (stereo not given) | inactive
40 | Cc1noc(NS(=O)(=O)c2ccc(N)cc2)c1C | inactive
